Source: PubChem BioAssay (NCATS)
Records with an inconclusive call do not appear. Activity calls are given as the source filed them. Calls come from the whole dose curve; as a rule, active = well fitted curve in the direction sought with a large enough effect; inconclusive = small, poorly fitted or top-dose-only effect, or another doubt; inactive = no such curve, though single readings can be large; an effect the other way counts as inactive or inconclusive.

Key:
[1] = biological target: Ubiquitin carboxyl-terminal hydrolase 1 (Homo sapiens) (UniProt O94782); assay: Inhibitors of USP1/UAF1: Pilot qHTS (AID 504865);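 note: rhodamine fluorescence freed from ubiquitin-rhodamine substrate followed over time; top concentration of the series differs between compounds; % is set by controls: 0 for no effect and ±100 for the full control effect; nearly all actives have a fitted effect of over 35% in size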
Chain of Ubiquitin carboxyl-terminal hydrolase 1 (Homo sapiens) (O94782 whole entry, looked up): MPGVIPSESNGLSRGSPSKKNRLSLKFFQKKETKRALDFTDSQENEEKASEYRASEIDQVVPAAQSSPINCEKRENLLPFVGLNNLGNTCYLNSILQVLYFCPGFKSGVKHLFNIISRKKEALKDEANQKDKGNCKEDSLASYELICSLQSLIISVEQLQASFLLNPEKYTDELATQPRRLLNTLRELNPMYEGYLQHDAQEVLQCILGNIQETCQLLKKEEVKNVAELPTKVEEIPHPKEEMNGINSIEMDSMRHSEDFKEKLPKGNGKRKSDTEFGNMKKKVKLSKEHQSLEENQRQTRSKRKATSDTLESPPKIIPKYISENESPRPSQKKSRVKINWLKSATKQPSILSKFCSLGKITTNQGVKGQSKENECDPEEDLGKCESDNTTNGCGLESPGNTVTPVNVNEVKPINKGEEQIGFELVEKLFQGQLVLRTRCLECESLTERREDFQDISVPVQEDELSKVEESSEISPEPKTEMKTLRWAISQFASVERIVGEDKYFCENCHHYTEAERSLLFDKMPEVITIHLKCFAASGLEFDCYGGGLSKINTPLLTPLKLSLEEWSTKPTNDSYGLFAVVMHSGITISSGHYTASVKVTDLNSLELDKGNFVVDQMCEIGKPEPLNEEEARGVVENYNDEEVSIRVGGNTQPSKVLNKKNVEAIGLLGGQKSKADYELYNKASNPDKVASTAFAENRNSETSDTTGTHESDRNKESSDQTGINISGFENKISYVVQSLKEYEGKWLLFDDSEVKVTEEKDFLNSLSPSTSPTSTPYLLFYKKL
In short: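 Deubiquitinase activity followed as kinetic rhodamine fluorescence release from 150 nM Ub-Rho. 1 nM USP1/UAF1 with compound, after 15 min room-temperature preincubation, in HEPES pH 7.8 buffer containing TCEP, EDTA, BSA and Tween-20.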

[2] = biological target: Luciferin 4-monooxygenase (Photinus pyralis) (UniProt P08659); assay: Biochemical firefly luciferase enzyme assay for NPC (AID 624030);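 note: purified P. pyralis luciferase at 10 nM with luciferin and ATP substrate; 0% = DMSO and -100% = full luciferase inhibition by PTC124 control; nearly all actives have a fitted effect of over 70% in size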
Chain of Luciferin 4-monooxygenase (Photinus pyralis) (P08659 whole entry, looked up): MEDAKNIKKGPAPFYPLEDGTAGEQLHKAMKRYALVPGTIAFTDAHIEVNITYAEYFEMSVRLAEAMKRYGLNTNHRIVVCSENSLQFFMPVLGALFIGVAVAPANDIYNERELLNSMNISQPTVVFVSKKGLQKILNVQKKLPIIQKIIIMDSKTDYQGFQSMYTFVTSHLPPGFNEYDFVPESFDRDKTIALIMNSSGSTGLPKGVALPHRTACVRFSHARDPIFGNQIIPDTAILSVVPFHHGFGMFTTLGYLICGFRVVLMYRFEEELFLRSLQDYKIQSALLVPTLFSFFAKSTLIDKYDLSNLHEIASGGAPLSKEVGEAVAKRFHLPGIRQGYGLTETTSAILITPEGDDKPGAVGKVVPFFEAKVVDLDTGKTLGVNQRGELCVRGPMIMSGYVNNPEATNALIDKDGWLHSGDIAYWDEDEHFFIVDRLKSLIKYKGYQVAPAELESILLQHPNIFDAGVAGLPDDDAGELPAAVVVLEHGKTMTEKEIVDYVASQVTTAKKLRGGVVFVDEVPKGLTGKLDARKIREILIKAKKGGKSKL
In short: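 Counter-screen for direct inhibition of the luciferase enzyme by approved-drug library compounds, run at 10 nM enzyme in 50 mM Tris acetate (final). Luminescence was read within 5 min of enzyme-buffer addition and normalized to PTC124 versus DMSO (0%).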

[3] = S16 Schwann cell viability assay (CellTiter-Glo assay) (AID 624031);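 note: cellular ATP luminescence as a viability measure; plate controls were DMSO-treated cells for no effect and cell-free wells for full effect; nearly all actives have a fitted effect of over 70% in size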
In short: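 Native S16 rat Schwann cells in DMEM/10% FBS without phenol red were incubated overnight, then exposed to compounds for 24 h at 37 °C/5% CO2. Viability was read as ATP luminescence (CellTiter-Glo), normalized to no-cell wells and DMSO (0%).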

[4] = S16 Schwann cell PMP22 intronic element firefly luciferase assay (AID 624032);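 note: plate controls were DMSO for no effect and PTC124 positive control mean for full effect; nearly all actives have a fitted effect of over 30% in size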
In short: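 Rat S16 Schwann cells stably carrying a PMP22 intronic element-driven Fluc reporter were seeded overnight, then exposed to compounds for 24 h at 37 °C. Luminescence was normalized to PTC124 (positive control) and DMSO (0% activity).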

[5] = qHTS profiling for inhibitors of Plasmodium falciparum proliferation (AID 504749);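 note: 0% = DMSO vehicle and full inhibition = artemisinin control; nearly all actives have a fitted effect of over 60% in size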; settings: P. falciparum in erythrocytes, SYBR Green DNA, 72 h, at 28.7 µM (top of the series)
In short: (§1)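 Parasite proliferation within erythrocytes, 72 h exposure. Endpoint: SYBR Green I fluorescence after overnight lysis at room temperature. Controls: 0.29 uM artemisinin, DMSO.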

3D7 = assay: as above; settings: P. falciparum in erythrocytes, SYBR Green DNA, 72 h; series mostly up to 28.7 µM
In short: as §1

7G8 = assay: as above; settings: P. falciparum in erythrocytes, SYBR Green DNA, 72 h; series mostly up to 28.7 µM
In short: as §1

AA1029 = assay: as above; settings: P. falciparum in erythrocytes, SYBR Green DNA, 72 h; series mostly up to 28.7 µM
In short: as §1

AS120 = assay: as above; settings: P. falciparum in erythrocytes, SYBR Green DNA, 72 h; series mostly up to 28.7 µM
In short: as §1

ATS189 = assay: as above; settings: P. falciparum in erythrocytes, SYBR Green DNA, 72 h; series mostly up to 28.7 µM
In short: as §1

ATS95 = assay: as above; settings: P. falciparum in erythrocytes, SYBR Green DNA, 72 h; series mostly up to 28.7 µM
In short: as §1

C2A = assay: as above; settings: P. falciparum in erythrocytes, SYBR Green DNA, 72 h; series mostly up to 28.7 µM
In short: as §1

CP185 = assay: as above; settings: P. falciparum in erythrocytes, SYBR Green DNA, 72 h; series mostly up to 28.7 µM
In short: as §1

CP191 = assay: as above; settings: P. falciparum in erythrocytes, SYBR Green DNA, 72 h; series mostly up to 28.7 µM
In short: as §1

CP192 = assay: as above; settings: P. falciparum in erythrocytes, SYBR Green DNA, 72 h; series mostly up to 28.7 µM
In short: as §1

CP194 = assay: as above; settings: P. falciparum in erythrocytes, SYBR Green DNA, 72 h; series mostly up to 28.7 µM
In short: as §1

CP201 = assay: as above; settings: P. falciparum in erythrocytes, SYBR Green DNA, 72 h; series mostly up to 28.7 µM
In short: as §1

CP203 = assay: as above; settings: P. falciparum in erythrocytes, SYBR Green DNA, 72 h; series mostly up to 28.7 µM
In short: as §1

CP211 = assay: as above; settings: P. falciparum in erythrocytes, SYBR Green DNA, 72 h; series mostly up to 28.7 µM
In short: as §1

CP215 = assay: as above; settings: P. falciparum in erythrocytes, SYBR Green DNA, 72 h; series mostly up to 28.7 µM
In short: as §1

CP217 = assay: as above; settings: P. falciparum in erythrocytes, SYBR Green DNA, 72 h; series mostly up to 28.7 µM
In short: as §1

CP237 = assay: as above; settings: P. falciparum in erythrocytes, SYBR Green DNA, 72 h; series mostly up to 28.7 µM
In short: as §1

CP238 = assay: as above; settings: P. falciparum in erythrocytes, SYBR Green DNA, 72 h; series mostly up to 28.7 µM
In short: as §1

CP247 = assay: as above; settings: P. falciparum in erythrocytes, SYBR Green DNA, 72 h; series mostly up to 28.7 µM
In short: as §1

CP250 = assay: as above; settings: P. falciparum in erythrocytes, SYBR Green DNA, 72 h; series mostly up to 28.7 µM
In short: as §1

CP252 = assay: as above; settings: P. falciparum in erythrocytes, SYBR Green DNA, 72 h; series mostly up to 28.7 µM
In short: as §1

CP256 = assay: as above; settings: P. falciparum in erythrocytes, SYBR Green DNA, 72 h; series mostly up to 28.7 µM
In short: as §1

CP260 = assay: as above; settings: P. falciparum in erythrocytes, SYBR Green DNA, 72 h; series mostly up to 28.7 µM
In short: as §1

CP262 = assay: as above; settings: P. falciparum in erythrocytes, SYBR Green DNA, 72 h; series mostly up to 28.7 µM
In short: as §1

CP265 = assay: as above; settings: P. falciparum in erythrocytes, SYBR Green DNA, 72 h; series mostly up to 28.7 µM
In short: as §1

CP266 = assay: as above; settings: P. falciparum in erythrocytes, SYBR Green DNA, 72 h; series mostly up to 28.7 µM
In short: as §1

CP268 = assay: as above; settings: P. falciparum in erythrocytes, SYBR Green DNA, 72 h; series mostly up to 28.7 µM
In short: as §1

CP269 = assay: as above; settings: P. falciparum in erythrocytes, SYBR Green DNA, 72 h; series mostly up to 28.7 µM
In short: as §1

CP286 = assay: as above; settings: P. falciparum in erythrocytes, SYBR Green DNA, 72 h; series mostly up to 28.7 µM
In short: as §1

CP291 = assay: as above; settings: P. falciparum in erythrocytes, SYBR Green DNA, 72 h; series mostly up to 28.7 µM
In short: as §1

CP297 = assay: as above; settings: P. falciparum in erythrocytes, SYBR Green DNA, 72 h; series mostly up to 28.7 µM
In short: as §1

CP305 = assay: as above; settings: P. falciparum in erythrocytes, SYBR Green DNA, 72 h; series mostly up to 28.7 µM
In short: as §1

CP315 = assay: as above; settings: P. falciparum in erythrocytes, SYBR Green DNA, 72 h; series mostly up to 28.7 µM
In short: as §1

CP325 = assay: as above; settings: P. falciparum in erythrocytes, SYBR Green DNA, 72 h; series mostly up to 28.7 µM
In short: as §1

CP329 = assay: as above; settings: P. falciparum in erythrocytes, SYBR Green DNA, 72 h; series mostly up to 28.7 µM
In short: as §1

CP335 = assay: as above; settings: P. falciparum in erythrocytes, SYBR Green DNA, 72 h; series mostly up to 28.7 µM
In short: as §1

DIV14 = assay: as above; settings: P. falciparum in erythrocytes, SYBR Green DNA, 72 h; series mostly up to 28.7 µM
In short: as §1

DIV17 = assay: as above; settings: P. falciparum in erythrocytes, SYBR Green DNA, 72 h; series mostly up to 28.7 µM
In short: as §1

DIV30 = assay: as above; settings: P. falciparum in erythrocytes, SYBR Green DNA, 72 h; series mostly up to 28.7 µM
In short: as §1

Dd2 = assay: as above; settings: P. falciparum in erythrocytes, SYBR Green DNA, 72 h; series mostly up to 28.7 µM
In short: as §1

ECU = assay: as above; settings: P. falciparum in erythrocytes, SYBR Green DNA, 72 h; series mostly up to 28.7 µM
In short: as §1

FAB9 = assay: as above; settings: P. falciparum in erythrocytes, SYBR Green DNA, 72 h; series mostly up to 28.7 µM
In short: as §1

GB4 = assay: as above; settings: P. falciparum in erythrocytes, SYBR Green DNA, 72 h; series mostly up to 28.7 µM
In short: as §1

HB3 = assay: as above; settings: P. falciparum in erythrocytes, SYBR Green DNA, 72 h; series mostly up to 28.7 µM
In short: as §1

ICS = assay: as above; settings: P. falciparum in erythrocytes, SYBR Green DNA, 72 h; series mostly up to 28.7 µM
In short: as §1

JCK = assay: as above; settings: P. falciparum in erythrocytes, SYBR Green DNA, 72 h; series mostly up to 28.7 µM
In short: as §1

N140 = assay: as above; settings: P. falciparum in erythrocytes, SYBR Green DNA, 72 h; series mostly up to 28.7 µM
In short: as §1

P93_24 = assay: as above; settings: P. falciparum in erythrocytes, SYBR Green DNA, 72 h; series mostly up to 28.7 µM
In short: as §1

P94_40 = assay: as above; settings: P. falciparum in erythrocytes, SYBR Green DNA, 72 h; series mostly up to 28.7 µM
In short: as §1

PAD = assay: as above; settings: P. falciparum in erythrocytes, SYBR Green DNA, 72 h; series mostly up to 28.7 µM
In short: as §1

PC15 = assay: as above; settings: P. falciparum in erythrocytes, SYBR Green DNA, 72 h; series mostly up to 28.7 µM
In short: as §1

PC26 = assay: as above; settings: P. falciparum in erythrocytes, SYBR Green DNA, 72 h; series mostly up to 28.7 µM
In short: as §1

PC49 = assay: as above; settings: P. falciparum in erythrocytes, SYBR Green DNA, 72 h; series mostly up to 28.7 µM
In short: as §1

SC27B = assay: as above; settings: P. falciparum in erythrocytes, SYBR Green DNA, 72 h; series mostly up to 28.7 µM
In short: as §1

TAB109 = assay: as above; settings: P. falciparum in erythrocytes, SYBR Green DNA, 72 h; series mostly up to 28.7 µM
In short: as §1

TAB113 = assay: as above; settings: P. falciparum in erythrocytes, SYBR Green DNA, 72 h; series mostly up to 28.7 µM
In short: as §1

TAB165 = assay: as above; settings: P. falciparum in erythrocytes, SYBR Green DNA, 72 h; series mostly up to 28.7 µM
In short: as §1

W2 = assay: as above; settings: P. falciparum in erythrocytes, SYBR Green DNA, 72 h; series mostly up to 28.7 µM
In short: as §1

CNCC(=O)NC(CCCN=C(N)N)C(=O)NC(C(=O)NC(Cc1ccc(O)cc1)C(=O)NC(C(=O)NC(Cc1cnc[nH]1)C(=O)N1CCCC1C(=O)NC(C)C(=O)O)C(C)C)C(C)C (centres undefined)
inactive: Potency [1] | Potency [2] | Potency [3] | Potency [4] | activity, negative = inhibition ([5]; parasite line A) 15.8% | activity, negative = inhibition ([5]; parasite line B) 17.4% | Potency (3D7) | Potency (7G8) | Potency (AA1029) | Potency (AS120) | Potency (ATS189) | Potency (ATS95) | Potency (C2A) | Potency (CP185) | Potency (CP191) | Potency (CP192) | Potency (CP194) | Potency (CP201) | Potency (CP203) | Potency (CP211) | Potency (CP215) | Potency (CP217) | Potency (CP237) | Potency (CP238) | Potency (CP247) | Potency (CP250) | Potency (CP252) | Potency (CP256) | Potency (CP260) | Potency (CP262) | Potency (CP265) | Potency (CP266) | Potency (CP268) | Potency (CP269) | Potency (CP286) | Potency (CP291) | Potency (CP297) | Potency (CP305) | Potency (CP315) | Potency (CP325) | Potency (CP329) | Potency (CP335) | Potency (DIV14) | Potency (DIV17) | Potency (DIV30) | Potency (Dd2) | Potency (ECU) | Potency (FAB9) | Potency (GB4) | Potency (HB3) | Potency (ICS) | Potency (JCK) | Potency (N140) | Potency (P93_24) | Potency (P94_40) | Potency (PAD) | Potency (PC15) | Potency (PC26) | Potency (PC49) | Potency (SC27B) | Potency (TAB109) | Potency (TAB113) | Potency (TAB165) | Potency (W2)
